Screening results deposited in PubChem by National Center for Advancing Translational Sciences (NCATS).
Compounds with a hit are over-represented: about 3.3% of the library has one in this group of screens.
Bst PK mod – Pyruvate Kinase; AID 361, 2006; 51,000 tested, 1.2% active; Potency, µM; purified pyruvate kinase, luminescence ATP production; ribose 5-phosphate activator present at AC10; in the data active = potency below about 11 µM; inconclusive = mostly about 12 µM to 25 µM;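 the screen sought inhibitors and activators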
Ub-GFP proteasome – Ubiquitin-GFP Assay | Potency, µM (titrated, usually from 45.9 µM), usual class: activators | Ubiquitin-GFP reporter cells, proteasome inhibition, GFP fluorescence; response scale: untreated = 0%, 10 µM MG-132 = 100% | 67,000 tested, under 10 active; active = well fitted activation curve with a large enough effect, not every such curve was filed as active; inconclusive = small, poorly fitted or top-dose-only effect, or another doubt; inactive = no such curve, though single readings can be large or run the other way
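U2OS cells expressing ubiquitin(G76V)-GFP, seeded overnight in 0.5% FBS medium, then treated 4 hr at 37 C across 46 uM to 2.9 nM. GFP-positive cells counted by laser cytometry (488 ex/515 em); %activity scaled between basal and 10 uM MG-132.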
HBB splicing – qHTS Assay for Modulators of Hemoglobin Beta Chain Splicing | 65,000 tested, 0.06% active | Potency, µM (series often up to 46.1 µM), hits mostly activators | HBB splicing reporter cell assay, activation; EGFP reporter with mutant IVS2-654 intron; response scale: normalised to 500 nM splice-correcting PNA
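Compounds were applied for 2 days to HeLa EGFP-654 cells, 500/well in Optimem with 2% FCS. The reporter's EGFP is disrupted by mis-splicing of beta-globin intron IVS2-654. Readout: summed well GFP fluorescence from 488 nm laser scanning; reference was 500 nM antisense […] 654 PNA.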
GBA mod – Glucocerebrosidase; Lysosomal acid glucosylceramidase (Homo sapiens), P04062; purified enzyme, resorufin glucoside fluorescence (screen aimed at inhibitors), 20 min; Potency, µM; 48,000 tested, 1.1% active; AID 360, 2006; in the data active = potency below about 15 µM; inconclusive = mostly about 16 µM to 33 µM;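 also: the screen sought inhibitors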
Target sequence (P04062 whole entry, looked up): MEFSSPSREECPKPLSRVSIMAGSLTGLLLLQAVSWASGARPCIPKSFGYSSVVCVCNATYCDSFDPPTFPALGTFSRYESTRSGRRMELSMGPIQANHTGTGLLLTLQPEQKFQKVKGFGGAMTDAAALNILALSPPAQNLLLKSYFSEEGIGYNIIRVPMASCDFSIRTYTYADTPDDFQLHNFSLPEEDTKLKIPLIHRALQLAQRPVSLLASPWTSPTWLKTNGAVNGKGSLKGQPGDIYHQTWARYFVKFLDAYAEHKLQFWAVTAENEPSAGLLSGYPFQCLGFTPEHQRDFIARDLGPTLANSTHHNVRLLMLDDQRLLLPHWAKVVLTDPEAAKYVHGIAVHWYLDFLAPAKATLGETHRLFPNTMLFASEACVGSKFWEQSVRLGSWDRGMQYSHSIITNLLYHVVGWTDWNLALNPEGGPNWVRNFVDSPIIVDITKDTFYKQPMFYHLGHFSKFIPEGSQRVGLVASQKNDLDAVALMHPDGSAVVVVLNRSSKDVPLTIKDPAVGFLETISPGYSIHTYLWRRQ
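Wild-type enzyme at 0.2 nM final in 50mM citric acid/KH2PO4, 10mM sodium taurocholate, 0.01% tween-20, pH 5.9, with resorufin beta-D-glucopyranoside at 30 uM final. Compounds titrated, 20 min at RT, red fluorescence read; AC50 from titration.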
FLuc inh – qHTS Assay for Inhibitors of Firefly Luciferase | Luciferin 4-monooxygenase (Photinus pyralis), P08659 | purified firefly luciferase, luminescence, 8 min | Potency, µM (series often up to 57.1 µM), usual class: inhibitors | 72,000 tested, 2.2% active | AID 411, 2009; also: nearly all actives have a fitted effect of over 40% in size
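Inhibition of light generation by firefly luciferase from ATP and luciferin was profiled with concentration-response curves per sample, ATP held at 10 uM within the enzyme's linear range. Plates were read by luminescence after an 8-minute ambient incubation.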
Epigenetic mod – qHTS Assay for Epigenetic Modulators. mouse C127i GFP locus derepression, cytometry, 30 h. Potency, µM (titrated, usually from 46.1 µM). 68,000 tested, 0.09% active. AID 597, 2007
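Read-out is the number of GFP-positive cells, scored as fluorescent objects 20 to 120 um wide, reflecting derepression of a silenced CMV-GFP reporter in murine C127i cells after 30 h compound exposure at 37 C.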
A number is an active result; [ ] = dose if it differs, or a comment. Unless noted, calls follow the shape of the dose curve; as a rule, active = well fitted curve in the direction sought with a large enough effect; inconclusive = small, poorly fitted or top-dose-only effect, or another doubt; inactive = no such curve, though single readings can be large; an effect the other way counts as inactive or inconclusive.

For CSCCNC(=O)c1ccc(C(C)(C)C)cc1 the results were Bst PK mod inconclusive, Ub-GFP proteasome inactive, HBB splicing inactive, GBA mod inactive, FLuc inh 12.6µM and Epigenetic mod inactive.
CCCOc1ccccc1NC(=O)CC1Nc2ccccc2NC1=O (stereo not given) was read as Bst PK mod inactive, Ub-GFP proteasome inactive, HBB splicing inactive, GBA mod 13.9, FLuc inh inactive and Epigenetic mod inactive.
CN(C)c1cccc(-c2nnc(SCCCC#N)o2)c1 was read as Bst PK mod inactive, Ub-GFP proteasome inactive, HBB splicing inactive, GBA mod inactive, FLuc inh 16µM and Epigenetic mod inactive.
Screening Fc1ccccc1CSc1ncnc2c1oc1ccccc12 returned Bst PK mod inconclusive, Ub-GFP proteasome inactive, HBB splicing inactive, FLuc inh 13µM and Epigenetic mod inactive.
For COc1ccc(NS(=O)(=O)c2cccc(-c3nnc4n3CCCCC4)c2)cc1 the results were Bst PK mod inactive, Ub-GFP proteasome inactive, HBB splicing inactive, GBA mod inactive, FLuc inh inactive and Epigenetic mod inactive.
For O=c1cnc2cnc(Nc3ccccc3)nc2n1Cc1cccs1 the results were Ub-GFP proteasome inactive, HBB splicing inactive, FLuc inh inactive[11.4 µM] and Epigenetic mod inactive[9.22 µM].
For OC[C@@H]1O[C@@H](O)[C@H](N=Cc2ccc3c(c2)OCO3)[C@@H](O)[C@@H]1O the results were Ub-GFP proteasome inactive[9.17 µM], HBB splicing inactive[9.22 µM], FLuc inh inactive[11.4 µM] and Epigenetic mod inactive[9.22 µM].
Screening Cc1occc1C(=O)Nc1ccc2c(c1)OCCO2 returned Bst PK mod inactive, Ub-GFP proteasome inactive, HBB splicing inactive, GBA mod inactive, FLuc inh 20µM and Epigenetic mod inactive.
Screening Nc1nc2ccc(N3CCOCC3)cc2s1 returned Bst PK mod inactive, Ub-GFP proteasome inactive, HBB splicing inactive, GBA mod inactive, FLuc inh 16µM and Epigenetic mod inactive.
For Cc1nnc2n(Cc3ccccc3)c(=O)c3c4c(sc3n12)CCCC4 the results were Bst PK mod inactive, Ub-GFP proteasome inactive, GBA mod inactive, FLuc inh inactive and Epigenetic mod inactive.
Screening CCOc1ccc(NC(=O)c2ccco2)cc1 returned Bst PK mod inactive, Ub-GFP proteasome inactive, HBB splicing inactive, GBA mod inactive, FLuc inh 13µM and Epigenetic mod inactive.
`CCOc1ccc2nc(NC(=O)c3ccc(S(=O)(=O)N4CCOCC4)cc3)sc2c1` gave Bst PK mod inactive, Ub-GFP proteasome inactive, HBB splicing inactive, GBA mod inactive, FLuc inh inactive and Epigenetic mod inactive.
`Cc1ccc(OCC(=O)Nc2cccc(-c3nnc(-c4ccccc4)o3)c2)cc1` gave Bst PK mod inactive, Ub-GFP proteasome inactive, HBB splicing inactive, GBA mod 8.61, FLuc inh inactive and Epigenetic mod inactive.
`O=C(CS(=O)(=O)c1ccccc1)c1ccc2c(c1)OCCO2` gave Bst PK mod inactive, Ub-GFP proteasome inactive, HBB splicing inactive, GBA mod inactive, FLuc inh 12.6µM and Epigenetic mod inactive.
`COc1ccc(OC)c2sc(N3CCN(c4ccccc4)CC3)nc12` gave Bst PK mod inconclusive, Ub-GFP proteasome inactive, HBB splicing inactive, GBA mod inactive, FLuc inh 25.1µM and Epigenetic mod inactive.
For COc1ccc(-c2cn3ccccc3n2)cc1OC the results were Bst PK mod 6.5, Ub-GFP proteasome inactive, HBB splicing inactive[1.84 µM], GBA mod inactive, FLuc inh 3.2µM and Epigenetic mod inactive.
For COc1cccc(NC(=O)c2oc3ccccc3c2NC(=O)c2ccc3c(c2)OCO3)c1 the results were Bst PK mod inactive, Ub-GFP proteasome inactive, HBB splicing inactive, GBA mod inactive, FLuc inh 3.98µM and Epigenetic mod inactive.
CCN(CC)CCCCn1c(-c2ccccc2)nc2c(NC3CCCCC3)nc(C)nc21 was read as Ub-GFP proteasome inactive and HBB splicing inactive.
For Clc1ccc(-c2nn3c(-c4ccncc4)nnc3s2)c(Cl)c1 the results were Bst PK mod inactive, Ub-GFP proteasome inactive, HBB splicing inactive, GBA mod inactive, FLuc inh inactive and Epigenetic mod inactive.
Screening CC1(C)Cc2c(sc3nc(-c4cccs4)n(N)c(=O)c23)CO1 returned Bst PK mod inactive, Ub-GFP proteasome inactive, HBB splicing inactive, GBA mod inactive, FLuc inh 12.6µM and Epigenetic mod inactive.
`CC(C)Cn1cc(C(=O)NCC2CCCO2)c2c3ccccc3n(C)c2c1=O` (stereo not given) gave Ub-GFP proteasome inactive, HBB splicing inactive, GBA mod inactive, FLuc inh inactive and Epigenetic mod inactive.
For CN(C)c1ncc2nc(-c3ccccc3)c(=O)n(C)c2n1 the results were Ub-GFP proteasome inactive, HBB splicing inactive, FLuc inh inactive[11.4 µM] and Epigenetic mod inactive[9.22 µM].
For C=C/C(C)=C/[C@]1(C)SC(=O)C(C)=C1O the results were Ub-GFP proteasome inactive, HBB splicing inactive, FLuc inh inactive and Epigenetic mod inactive.
CCN1CCN(Cc2ccc(NC(=O)Nc3ccccc3)cc2)CC1 was read as Ub-GFP proteasome inactive, HBB splicing inactive, FLuc inh 12.6µM and Epigenetic mod inactive.
`O=C(c1ccc2nc(N3CCOCC3)sc2c1)N1CCCC1` gave Ub-GFP proteasome inactive, HBB splicing inactive, FLuc inh inactive and Epigenetic mod inactive.
Screening O=C(Nc1ccc(N2CCCC2)c(Cl)c1)c1ccco1 returned Ub-GFP proteasome inactive[9.17 µM], HBB splicing inactive[0.0738 µM], FLuc inh 5µM and Epigenetic mod inactive.
For O=C(CS(=O)(=O)Cc1ccccc1)Nc1nc2c(s1)CCCC2 the results were Bst PK mod inactive, Ub-GFP proteasome inactive, HBB splicing inactive, GBA mod inactive, FLuc inh inactive and Epigenetic mod inactive.
`CC(C)NC(=O)NC(=O)COc1ncnc2sccc12` gave Bst PK mod inactive, Ub-GFP proteasome inactive, HBB splicing inactive, GBA mod inactive, FLuc inh inactive and Epigenetic mod inactive.
CO[C@@H]1/C=C\O[C@]2(C)Oc3c(C)c(O)c4c(O)c(c(CN5CCN(C)CC5)c(O)c4c3C2=O)NC(=O)/C(C)=C\C=C[C@@H](C)[C@@H](O)[C@H](C)[C@@H](O)[C@H](C)[C@H](OC(C)=O)[C@@H]1C was read as Ub-GFP proteasome inactive[9.17 µM], HBB splicing inactive[9.22 µM], FLuc inh inactive[11.4 µM] and Epigenetic mod inactive[9.22 µM].
Screening C=CCSc1nnc(-c2ccc(Cl)cc2Cl)o1 returned Ub-GFP proteasome inactive[9.17 µM], HBB splicing inactive[0.0738 µM], FLuc inh 7.94µM and Epigenetic mod inactive.
For COc1cccc(C(=O)Nc2ccc(NC(=O)C(C)C)nc2)c1 the results were Bst PK mod inactive, Ub-GFP proteasome inactive, GBA mod inactive, FLuc inh inactive and Epigenetic mod inactive.
